Experimental findings from ChEMBL document CHEMBL4513146, “CO-ADD screening of Karazin Kharkiv National University (Ukraine) compounds” are described below.

Results with a measured potency or affinity are listed apart.

The subject of one assay is Klebsiella pneumoniae. The settings on record: Concentration 32 ug.mL-1;; ASSAY_TEST Inhibition of Bacterial Growth; detection method Absorption (OD600); MEDIA CAMHB; plate type 384well; NBS; CORNING #3640; time 18 hr.
Another assay deals with Candida albicans. The settings on record: Concentration 32 ug.mL-1; ASSAY_TEST Inhibition of Fungal Growth; detection method Absorption (OD530).
The next assay deals with Cryptococcus neoformans. The settings on record: Concentration 32 ug.mL-1; ASSAY_TEST Inhibition of Fungal Growth; detection method Resazurin; Absorption (OD600-OD570); plate type 384well; NBS; CORNING #3640. Background: Resazurin is reduced to fluorescent resorufin, in cell work by metabolically active cells.

Usually Inhibition stands for the drop in the measured response relative to a control, in per cent. As to `CCc1cccc(NC(=O)Cn2nc3c(Sc4ccc(C)cc4C)nccn3c2=O)c1`, the results for the Inhibition with Klebsiella pneumoniae, in the assay on Candida albicans and in the assay with Cryptococcus neoformans were -3.14%, 5.97% and -23.88%, respectively.

Take `Cc1ccc(CN(c2ccc(F)cc2)S(=O)(=O)c2ccc3nnc(C)n3c2)cc1`: the Inhibition with Klebsiella pneumoniae is given as -1.29%; in the assay on Candida albicans, 5.66%; with Cryptococcus neoformans it was -6.24%.

With `CCc1nnc2ccc(S(=O)(=O)N(Cc3cccc(OC)c3)c3ccc(F)cc3)cn12`, the Inhibition was 3.57% with Klebsiella pneumoniae, 1.64% in the assay with Candida albicans and -8.65% with Cryptococcus neoformans.

In the case of `O=C(Cn1nc2ccc(Sc3cccc(F)c3)nn2c1=O)NCc1ccc(C(F)(F)F)cc1`, the Inhibition with Klebsiella pneumoniae is reported as 8.35%; in the assay with Candida albicans it was 1.44%; with Cryptococcus neoformans it was -8.13%.

Take `Cc1nnc2ccc(S(=O)(=O)N(Cc3ccccc3)c3cccc(F)c3)cn12`: the Inhibition with Klebsiella pneumoniae is 4.18%; with Candida albicans, 2.53%; with Cryptococcus neoformans, -9.94%.

Take `Cc1cc2nn(CC(=O)N3CCCc4ccccc43)c(=O)n2c(Nc2ccc(F)cc2)n1`: the Inhibition in the assay with Klebsiella pneumoniae is on record as 10.84%; with Candida albicans, 1.07%; in the assay with Cryptococcus neoformans it was -3.85%.

`O=C(Cn1nc2c3c4c(sc3ncn2c1=O)CCCC4)NCc1ccccc1Cl`: the Inhibition with Klebsiella pneumoniae is listed as 0.41%; with Candida albicans it was 2.22%; in the assay with Cryptococcus neoformans it was -5.52%.

Consider `Cc1ccc(NC(=O)Cn2nc3c(Sc4ccccc4)nccn3c2=O)c(C)c1`, for which the Inhibition in the assay with Klebsiella pneumoniae is listed as 7.2%; with Candida albicans, 3.33%; in the assay with Cryptococcus neoformans, -10.8%.

Turning to `Cc1cccc(CSc2nnc3c(=O)n(-c4ccc(Br)cc4)ccn23)c1`, the Inhibition in the assay on Klebsiella pneumoniae is recorded as -2.02%; with Candida albicans, 2.08%; in the assay with Cryptococcus neoformans, -6.53%.

As to `Cc1ccc(Oc2nccn3c(=O)n(CC(=O)Nc4ccc(C)cc4Cl)nc23)cc1`, the Inhibition in the assay with Klebsiella pneumoniae is recorded as 4.57%; in the assay on Candida albicans it was 3.92%; with Cryptococcus neoformans it was -3.03%.

With `CCCNC(=O)Cn1nc2nc(Nc3ccc(F)cc3)ccn2c1=O`, the Inhibition in the assay with Klebsiella pneumoniae is listed as -2.03%; in the assay with Candida albicans, -0.03%; in the assay on Cryptococcus neoformans, -13.31%.

As for `CC(C)c1nnc2c(SCC(=O)N3CCN(c4ccc(F)cc4)CC3)nc3ccccc3n12`, the Inhibition in the assay on Klebsiella pneumoniae is recorded as 12.93%; with Candida albicans, -0.12%; in the assay on Cryptococcus neoformans, -22.8%.

`COc1cccc(-c2noc(Cn3nc4ccc(-c5ccc(C)c(C)c5)nn4c3=O)n2)c1OC`: the Inhibition in the assay with Klebsiella pneumoniae was 9.19%; in the assay with Candida albicans, -0.69%; in the assay with Cryptococcus neoformans, -10.63%.

On to `CSc1cccc(NC(=O)Cn2nc3c(N4CCCC4)nccn3c2=O)c1`, for which the Inhibition in the assay on Klebsiella pneumoniae is listed as 1.74%; with Candida albicans it was 3.86%; with Cryptococcus neoformans it was -5.38%.

With `Cc1cc(C)cc(NC(=O)Cn2nc3c4cc(-c5ccc(Cl)cc5)nn4ccn3c2=O)c1`, the Inhibition in the assay with Klebsiella pneumoniae is on record as 7.37%; with Candida albicans, 6.87%; with Cryptococcus neoformans, -7.11%.

For the compound `CCCn1c(=O)c2sccc2n2c(=O)n(CC(=O)c3cccc(OC)c3)nc12`, the Inhibition in the assay with Klebsiella pneumoniae is reported as 7.12%; in the assay with Candida albicans, 6.53%; in the assay with Cryptococcus neoformans, -27.27%.

Take `Cc1ccc(-c2cc3c4nn(CC(=O)Nc5cc(Cl)ccc5C)c(=O)n4ccn3n2)cc1C`: the Inhibition with Klebsiella pneumoniae is on record as 6%; with Candida albicans it was 4.85%; with Cryptococcus neoformans, -8.51%.

`Cc1cc(NC(=O)Cn2nc3ccc(SC(C)(C)C)nn3c2=O)ccc1Br`: the figures for the Inhibition in the assay with Klebsiella pneumoniae, in the assay on Candida albicans and in the assay with Cryptococcus neoformans were 5.26%, 32.86% and -21.27%, respectively.

`COc1cccc(NC(=O)Cn2nc3c(Sc4ccccc4)nccn3c2=O)c1`: the results for the Inhibition in the assay on Klebsiella pneumoniae, with Candida albicans and in the assay on Cryptococcus neoformans were 2.45%, 7.99% and -6.51%, respectively.

Consider `COc1ccc(-c2cc3c4nnc(SCC(=O)Nc5cccc(C)c5C)n4ccn3n2)cc1`, for which the Inhibition in the assay with Klebsiella pneumoniae is 2.16%; with Candida albicans it was 3.48%; with Cryptococcus neoformans it was -22.8%.

With `CCOc1ccc(-n2ccn3c(SC(C)C(=O)Nc4cc(OC)cc(OC)c4)nnc3c2=O)cc1` (stereo not drawn), the Inhibition was 7.45% with Klebsiella pneumoniae, 1.5% in the assay with Candida albicans and -3.58% with Cryptococcus neoformans.

`O=C(Cn1nc2n(CCc3ccccc3)c(=O)c3ccccc3n2c1=O)Nc1ccc2c(c1)OCO2`: the Inhibition in the assay on Klebsiella pneumoniae is 5.15%; with Candida albicans, 15.71%; in the assay on Cryptococcus neoformans, -16.57%.

Take `O=C(Cn1nc2c(SC3CCCCC3)nccn2c1=O)NCc1ccc(F)cc1`: the results for the Inhibition with Klebsiella pneumoniae, in the assay with Candida albicans and in the assay with Cryptococcus neoformans were 9.17%, 0.24% and -16.51%, respectively.

Regarding `CCOc1ccc(-n2ccn3c(SCC(=O)Nc4cc(OC)cc(OC)c4)nnc3c2=O)cc1`, the Inhibition with Klebsiella pneumoniae is 3.96%; in the assay on Candida albicans, 2.98%; in the assay with Cryptococcus neoformans, -7.81%.

For the compound `CN(C)C(=O)CSc1nnc2c(=O)n(-c3ccc(F)cc3)ccn12`, the Inhibition is 10.89% with Klebsiella pneumoniae, 3.85% in the assay with Candida albicans and -5.4% in the assay on Cryptococcus neoformans.

In the case of `COc1ccc(N(Cc2ccc(C)cc2)S(=O)(=O)c2ccc3nnc(C)n3c2)cc1`, the values for the Inhibition in the assay on Klebsiella pneumoniae, with Candida albicans and with Cryptococcus neoformans were -1.06%, 4.08% and -1.52%, respectively.

`COC(=O)c1ccc(NC(=O)CSc2nnc3ccc(C(=O)Nc4cccc(F)c4)cn23)cc1`: the Inhibition in the assay on Klebsiella pneumoniae was 4.63%; with Candida albicans it was 2.52%; with Cryptococcus neoformans it was -5.98%.

Consider `COc1cc(Cl)c(C)cc1NC(=O)Cn1nc2ccc(SC(C)(C)C)nn2c1=O`, for which the Inhibition with Klebsiella pneumoniae is 11.93%; with Candida albicans, 3.05%; in the assay with Cryptococcus neoformans, -11.08%.

In the case of `O=C(Cn1nc2c(Oc3ccccc3)nccn2c1=O)Nc1ccccc1Cl`, the Inhibition with Klebsiella pneumoniae was 5.8%; with Candida albicans, -0.88%; in the assay with Cryptococcus neoformans, -12.94%.

Turning to `Cc1ccc(-c2ccc3nn(Cc4nc(-c5ccc(Cl)cc5)no4)c(=O)n3n2)cc1C`, the Inhibition in the assay with Klebsiella pneumoniae is given as 7.1%; with Candida albicans, 1.35%; with Cryptococcus neoformans, -12.88%.

As to `Cc1ccc(-c2ccc3nnc(CCC(=O)NCc4ccc(C(C)C)cc4)n3n2)cc1C`, the results for the Inhibition with Klebsiella pneumoniae, in the assay with Candida albicans and with Cryptococcus neoformans were 10.51%, 5.56% and -18.09%, respectively.
